Source: PubChem (Johns Hopkins Ion Channel Center)
Sampled rows, rich in hits. Any-hit rate of the full collection: about 1.6%.
KCNQ2 block = rat KCNQ2 potassium channel inhibitors, primary screen, cell-based, CHO-K1, FluxOR thallium flux, B-score; 20 min; hits give low values; AID 2156, 2009; 1.1% of 310,000 active; B-score at 10 µM;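 active means fluorescence ratio B-score at most minus 3 library SDs, with starting brightness B-score within 2 library SDs, cut at about -5.5 in these data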
Target sequence (O88943 whole entry, looked up): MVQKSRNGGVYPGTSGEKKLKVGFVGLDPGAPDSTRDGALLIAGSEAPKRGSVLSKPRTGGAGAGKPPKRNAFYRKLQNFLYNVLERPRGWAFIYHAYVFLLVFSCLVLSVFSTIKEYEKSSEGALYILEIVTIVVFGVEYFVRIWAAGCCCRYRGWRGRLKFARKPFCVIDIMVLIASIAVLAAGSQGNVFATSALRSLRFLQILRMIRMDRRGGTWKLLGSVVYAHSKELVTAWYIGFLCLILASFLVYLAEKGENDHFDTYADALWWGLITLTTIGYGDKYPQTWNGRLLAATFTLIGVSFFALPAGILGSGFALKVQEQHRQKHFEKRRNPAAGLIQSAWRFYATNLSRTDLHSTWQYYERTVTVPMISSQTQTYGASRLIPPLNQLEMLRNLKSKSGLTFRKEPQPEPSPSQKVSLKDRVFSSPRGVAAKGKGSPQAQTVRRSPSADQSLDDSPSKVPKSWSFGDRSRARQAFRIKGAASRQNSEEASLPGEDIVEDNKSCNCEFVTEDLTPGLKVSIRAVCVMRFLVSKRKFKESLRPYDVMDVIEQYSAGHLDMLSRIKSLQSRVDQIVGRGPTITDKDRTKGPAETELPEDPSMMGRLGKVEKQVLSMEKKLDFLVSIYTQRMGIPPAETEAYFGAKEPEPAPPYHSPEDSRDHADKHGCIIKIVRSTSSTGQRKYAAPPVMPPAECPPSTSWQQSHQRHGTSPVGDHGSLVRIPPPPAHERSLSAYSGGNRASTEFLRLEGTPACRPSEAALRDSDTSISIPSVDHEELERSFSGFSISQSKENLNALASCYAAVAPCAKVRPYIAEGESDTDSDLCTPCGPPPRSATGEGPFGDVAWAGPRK
KCNQ2 enhance = potentiators of rat KCNQ2 potassium channel. Potassium voltage-gated channel subfamily KQT member 2 (Rattus norvegicus), O88943. CHO-K1 KCNQ2, FluxOR thallium flux fluorescence; hits give high values. B-score at 10 µM. 0.54% of 310,000 active. AID 2239, 2010;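 active means fluorescence ratio B-score at least 3 SD of library B-scores, with initial fluorescence B-score within 3 of them, cut at about 5.3 in these data; same plate scores as AID 2156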;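 further: B-score of peak minus minimum over baseline fluorescence ratio after K+ and Tl+ stimulus; positive B-score means potentiation of KCNQ2 with more thallium influx and brighter signal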
Kir21 confirm = mouse Kir2.1 channel blockers, retest, confirmation, cell-based, FluxOR thallium flux, duplicate; shares compounds with KCNQ2 enhance; Kir2.1-expressing cells, FluxOR thallium flux fluorescence; hits give low values; Tl flux remaining, % of negative control (hits give low values), % at 10 µM; 41% of 2,300 active;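 active means Primary-screen hit whose thallium flux fell at least 3 control SD below untreated wells in both duplicates, with normal baseline fluorescence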
HEK293 ctr = counter-screen for Kir2.1 inhibitors: effect in parental HEK293 cells; FluxOR thallium flux fluorescence; 0% = unstimulated blank wells; 19% of 2,300 active; shares compounds with KCNQ2 enhance; AID 2105; FluxOR signal as % of negative control (100 = no effect), % at 10 µM;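 active means dye signal at least 3 control SD above or below untreated wells in both duplicates, raw fluorescence within 3, either direction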;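 further: percent is based on the flux ratio of peak minus minimum fluorescence over baseline F0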
CHO-K1 Tl ctr = nonspecific thallium flux increase in parental CHO-K1, confirmation, counter-screen for KCNQ2 potentiator project, cell-based, FluxOR thallium flux, duplicate | AID 2282, 2010 | 43% of 1,200 active | shares compounds with KCNQ2 enhance | parental CHO-K1 cells, FluxOR thallium flux fluorescence; zero = vehicle mean+3SD, 100% = vehicle-minus-blank window | activity increase over 3SD of controls, % at 10 µM;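 active means signal rise of at least 3 SD above the untreated control mean, in both duplicate wells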;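 further: counter screen of KCNQ2 potentiator hits so any rise reflects channel-independent effects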
KCNQ1 pot spec = human KCNQ1 channel potentiation off-target, confirmation, selectivity assay for KCNQ2 potentiator project, cell-based, CHO, FluxOR thallium flux; 28% of 1,200 active; activation over 3SD threshold, % at 10 µM; shares compounds with KCNQ2 enhance; CHO KCNQ1 stable, FluxOR thallium flux fluorescence; beyond 3SD, as % of vehicle-control signal;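 active means fluorescence ratio rise of at least 3 SD of vehicle wells above their mean, in both replicate wells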
KCNQ2 pot confirm = rat KCNQ2 channel potentiators, confirmation, cell-based, CHO, FluxOR thallium flux, duplicate; CHO-KCNQ2 cells, FluxOR thallium flux fluorescence; AID 2287, 2010; shares compounds with KCNQ2 enhance; 68% of 1,200 active; potentiation, less the hit threshold, % at 10 µM;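 active means fluorescence ratio rising 3 SD or more over the vehicle control mean in both replicates, plus primary screen hit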;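 further: peak minus minimum thallium fluorescence divided by baseline after K/Tl stimulus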
Kir2-1 sel = mouse Kir2.1 channel activation off-target, confirmation, selectivity assay for KCNQ2 potentiator project, cell-based, HEK293, FluxOR thallium flux; shares compounds with KCNQ2 enhance; HEK293 Kir2.1, FluxOR thallium flux fluorescence; activity over 3SD threshold, % at 10 µM; 2% of 1,200 active; AID 2345, 2010;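 active means fluorescence ratio rise of at least 3 SD above the vehicle-control mean, seen in both replicates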
KCNQ2 W236L pot = potentiators of retigabine-insensitive KCNQ2 W236L, mechanism study for KCNQ2 potentiator project, cell-based, rat KCNQ2 W236L, CHO, automated patch clamp; AID 2558, 2010; 10% of 940 active; current increase over 3SD of negative controls (%), hits give high values, % at 25 µM; automated patch clamp current; shares compounds with KCNQ2 enhance;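 active means current increase at least 3 SD of the untreated controls above them in both duplicate recordings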
Large screens that a line does not name were inactive (follow-up assays come after a bar, where shown).

Cc1ccc(C(C)NC(=O)C2CCCO2)cc1C (configuration not stated)	none
CN(C)Cc1cc2ccccc2c2c1COC2	none (no result: KCNQ2 enhance)
CN(C)c1ccc(-n2cccc2/C=C/[N+](=O)[O-])cc1	none (no result: KCNQ2 enhance)
CSc1ccc(CN2CCC(Cc3ccccc3)CC2)cc1	none (no result: KCNQ2 enhance) | Kir21 confirm 18% | HEK293 ctr inactive
C/C(=N\NC(=O)c1cc2ccccc2cc1O)c1ccc(C)o1	KCNQ2 enhance 6.7 | Kir21 confirm inactive | HEK293 ctr 412% | CHO-K1 Tl ctr inactive | KCNQ1 pot spec 1.0 | KCNQ2 pot confirm 67 | Kir2-1 sel inactive | KCNQ2 W236L pot inactive
CC1CCCC(NC(=O)Cc2ccc(Br)cc2)C1C (configuration not stated)	KCNQ2 enhance 5.5 | Kir21 confirm inactive | HEK293 ctr inactive | CHO-K1 Tl ctr 49 | KCNQ1 pot spec 1.4 | KCNQ2 pot confirm 3.0 | Kir2-1 sel inactive | KCNQ2 W236L pot inactive
CCOC(=O)c1c(NC(=S)Nc2ccc(C)cc2)sc2c1CCC2	none
COc1ccc(C(=O)N(CCc2ccccc2)Cc2cccs2)c(OC)c1	none (no result: KCNQ2 enhance)
CC12CCC(=O)N1C(C(=O)NCCc1ccccc1)CS2 (configuration not stated)	none (no result: KCNQ2 enhance)
Cn1cc([N+](=O)[O-])c(C(=O)NCc2cc3ccccc3[nH]2)n1	none
Nc1nnc(SCC(=O)c2ccccc2)s1	none
CN(C)CCCCOc1ccccc1-c1ccccc1	none
COc1cccc(CNc2ccc(C)c(Cl)c2)c1	none
Cc1ccc(S(=O)(=O)N2CCN(C(=O)Cn3nc(C)c([N+](=O)[O-])c3C)CC2)c(C)c1	none
COc1ccc(CCN(C)C(=O)CSc2nnnn2C)cc1OC	none (no result: KCNQ2 enhance)
COC(=O)c1cn(NC(=O)c2cccc(F)c2)c(=O)c2ccccc12	none (no result: KCNQ2 enhance)
CCOc1cccc(CN(C)CC2CCCN(CCc3ccc(Cl)cc3)C2)c1O (configuration not stated)	none (no result: KCNQ2 enhance) | Kir21 confirm 48% | HEK293 ctr inactive
CCc1c(C)[nH]n(CCC#N)c1=O	none
CCOc1cccc(CNCc2cccnc2)c1OCc1ccccc1	none | Kir21 confirm 45% | HEK293 ctr inactive
CCCCn1c(-c2cccs2)nc2nc3ccccc3nc21	none
COc1ccc(S(=O)(=O)N2CCCN(Cc3cccc(F)c3)CC2)cc1	none (no result: KCNQ2 enhance)
COc1ccccc1CNCc1ccc(OC)c2ccccc12	none | Kir21 confirm 36% | HEK293 ctr inactive
O=C1CC(O)(C(F)F)Oc2ccc3ccccc3c21 (configuration not stated)	none
COC(=O)C1=CN(Cc2ccc(OC)c(OC)c2)C=C(C(=O)OC)C1c1ccc(O)cc1	none (no result: KCNQ2 enhance)
CCCN(CCC)S(=O)(=O)c1ccc(Cl)c(OC)c1	none (no result: KCNQ2 enhance) | Kir21 confirm 55% | HEK293 ctr inactive
